# An excerpt weighted towards active compounds, which were near 19% of everything screened.
# IL-1B inflam inh – inhibitors of inflammasome signaling (IL-1 beta secretion); THP-1 LPS/ATP IL-1B secretion, AlphaLISA, 16 h; stronger effect = lower value; activity change, % at 57.5 µM; hit rate 4.7% among 360,000; in the data active means activity change below about -50%; inconclusive means mostly about -30% to -49%; further: on the % scale 0 is the no-effect control and ±100 the full control effect
#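 Secreted IL-1B measured by AlphaLISA bead assay after 16 h compound exposure of THP-1 cells; compounds (final up to 57.5 uM) added 1 h before LPS (250 ng/mL) and ATP (1.25 mM) stimulation; lower signal means less secretion.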
# SW480 rerep – induces DNA re-replication in SW480 colon adenocarcinoma cells; AID 624297; Potency, µM (top dose mostly 46.1 µM), inactives show at the top dose re-replication activation, actives largely listed as activators; hit rate 1.8% among 340,000; SW480 DNA re-replication, Hoechst DNA content imaging, 48 h; further: potency means the concentration at half of the fitted maximal effect; % of control where 0% means no effect; nearly all actives have a fitted effect of over 55% in size
#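 Treated cells incubate 48 hr (37 C, 5% CO2), are stained 40 min with Hoechst, and nuclear fluorescence is enumerated; a rise in nuclei with high DNA signal marks re-replication.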
# BCR signal inh – inhibitors of chronic active B-cell receptor signaling; hit rate 0.05% among 340,000; ABC-DLBCL IkBa-CBG/CBR reporter, luminescence ratio, 4 h; Potency, µM (titrated, usually from 46.1 µM), without a hit: at the top dose activity change, negative = inhibition, usual class: inhibitors; active means well fitted inhibition curve with a large enough effect in the signal ratio, with a control signal flat, not every such curve was filed as active; inconclusive means small, poorly fitted or top-dose-only effect, or effect the other way, or a change in a side signal; the % refers to the signal ratio;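 further: potency means the concentration at half of the fitted maximal effect; plate controls were basal doxycycline-induced cells for no effect and cells given 10 µM MG132 for full effect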
#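 Concentration-response series (up to 46 uM) were applied to TMD8 dual-reporter cells for 4 h at 37C with doxycycline. Green/red ratio, after filter-overlap correction, defined %Activity; red signal alone was normalised to basal cells and zero luminescence.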
# MCF10A rereplic – induces DNA re-replication in MCF 10a normal breast cells; MCF 10A DNA re-replication, Hoechst nuclear intensity, 48 h; Potency, µM (top dose mostly 46.1 µM), for the others: at the highest dose activity, positive = re-replication, actives largely listed as activators; hit rate 2.9% among 350,000; further: potency means the concentration at half of the fitted maximal effect; % of control where 0% means no effect; nearly all actives have a fitted effect of over 50% in size
# TDP1 cell noCPT – qHTS for Inhibitors of human tyrosyl-DNA phosphodiesterase 1 (TDP1): qHTS in cells in absence of CPT | DT40 Tdp1-/- hTDP1 cells, no CPT, ATP luminescence, 48 h | Potency, µM (titrated, usually from 46.2 µM), for inactives: at the top dose activity change, negative = growth inhibition, usual class: inhibitors | hit rate 15% among 420,000; further: potency means the concentration at half of the fitted maximal effect; on the % scale 0 is the no-effect control and ±100 the full control effect; nearly all actives have a fitted effect of over 55% in size
#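 Chicken DT40 Tdp1-/- cells stably complemented with human TDP1 were seeded at 400 cells/well with DMSO in place of 20 nM camptothecin. After compound pinning, cells grew at least 48 hr at 37 °C; viability read by CellTiter-Glo luminescence.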
# TDP1 cell CPT – growth inhibition of DT40 Tdp1-/-;hTDP1 cells with camptothecin (screen for TDP1 inhibitors); hit rate 12% among 420,000; Potency, µM (top dose mostly 46.2 µM), inactives show at the top dose activity change, negative = growth inhibition, usual class: inhibitors; chicken DT40 Tdp1-/-;hTDP1 cells + 20 nM CPT, ATP luminescence, 48 h; further: potency means the concentration at half of the fitted maximal effect; on the % scale 0 is the no-effect control and ±100 the full control effect; nearly all actives have a fitted effect of over 55% in size
#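 Chicken DT40 Tdp1-/- cells complemented with human TDP1, 400 cells/well, exposed to compounds plus 20 nM camptothecin for at least 48 h at 37 C; viability read as ATP content by CellTiter-Glo luminescence.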
# The depositor's hits bear a star; ? = inconclusive; · = not tested or not shown; ! = a repeat was not active; [ ] = another dose, or the depositor's remark. Unless noted, the call rests on the fitted dose curve; in most records, active means well fitted curve in the direction sought with a large enough effect; inconclusive means small, poorly fitted or top-dose-only effect, or another doubt; inactive means no such curve, though single readings can be large; an effect the other way counts as inactive or inconclusive.
SMILES,IL-1B inflam inh,SW480 rerep,BCR signal inh,MCF10A rereplic,TDP1 cell noCPT,TDP1 cell CPT
COc1ccc2c(c1)CCc1c(C(=O)Nc3c(C)nn(Cc4ccc(C)cc4)c3C)noc1-2,·,·,·,·,9.2µM*,10µM*
Cc1noc(C)c1CSCC(=O)Oc1ccc(N(C)S(=O)(=O)c2ccccc2)cc1,13,-4%,0%,7%,-10%,-9%
COc1ccc(OC)c(NC(=O)CN(c2ccc(C(C)C)cc2)S(=O)(=O)c2c(C)noc2C)c1,10,2%,2%,12%,?,?
O=C(C[C@H]1C/C=C\C[C@@H](Cc2ccc(F)cc2)C(=O)O[C@H](c2ccccc2)CNC1=O)N[C@@H](CO)Cc1ccccc1,21,0%,-1%,-23%,?,-22%
N#C/C(=C\c1cccn1-c1ccccc1)C(=O)NC1CCCCC1,1,?,12%,0%,?,?
CCOC(=O)c1sc(NC(=O)CSc2nnnn2-c2ccc(C)c(C)c2)nc1C,60,1%,-2%,5.8µM*,?,?
COc1cc(C)c(CN2CCN(CC(=O)Nc3ccccc3C(=O)NC3CC3)CC2)cc1OC,?,-19%,-11%,3%,-5%,-28%
CN(C)S(=O)(=O)c1ccc(NC(=O)Cc2ccc(S(=O)(=O)N3CCOCC3)s2)cc1,12,?,2%,-13%,-34%,-28%
Cc1cc(F)ccc1S(=O)(=O)N1CCCOC1CNC(=O)C(=O)NCCc1ccccc1 (configuration not stated),0,-4%,0%,13%,-12%,?
O=c1c2oc3ccccc3c2n(Cc2cccc(Cl)c2)c(=O)n1Cc1ccco1,·,·,·,·,16µM*,16µM*
CC1(C(=O)NCc2cccnc2)CCN1C(=O)Cc1cccs1 (configuration not stated),35,·,·,·,17%,0%
CC(=O)Nc1ccc(NC(=O)C(=O)NCC(c2ccco2)N2CCc3ccccc3C2)cc1 (configuration not stated),-3,6%,?,?,21µM*,16µM*
O=C(Nc1ccc2c(c1)OCO2)c1cc(C2CCCN(C(=O)CCCc3ccccc3)C2)on1 (configuration not stated),0,·,·,·,?,18µM*
C=CCOc1ccc(/C=C/C(=O)OCC(=O)NCc2cccc(OC)c2)cc1,0,9%,3%,?,?,2%
COc1ccc(O)c(-c2cc(-c3ccccc3[N+](=O)[O-])[nH]n2)c1,0,3%,11%,5%,?,10%
C[C@@H](c1ccccc1)N1C[C@@H](COCc2ccccc2)Oc2cc(N3CC[C@@H](N(C)C)C3)ccc2S1(=O)=O,-12,·,·,·,15µM*,?
O=[N+]([O-])c1ccc(NCc2ccc3c(c2)OCO3)cc1,-14,-4%,0%,-1%,?,-2%
COC(=O)N/N=C/c1cn(CCOc2ccccc2)c2ccccc12,?,-113%,?,2%,?,0%
NNC(=O)COc1cccc(Oc2ccccc2)c1,-3,2%,6%,1%,18µM*,?
Cn1nc(C(=O)N2CCN(S(=O)(=O)c3ccc(Cl)cc3)CC2)c2ccccc2c1=O,12,-5%,4%,-1%,23µM*,?
Cc1ccc([N+](=O)[O-])cc1NC(=O)c1ccccc1,2,-53%,0%,-12%,-16%,1%
N#Cc1c2c(c(Nc3ccccc3)n3c1nc1ccccc13)CCC2,26,3%[9.22 µM],0%,16µM*,?,?
CSc1ccc(C2NC(=O)c3ccccc3N2)cc1 (configuration not stated),35,9.2µM*,·,16µM*,16µM*,10µM*
COc1ccc(OC)c(S(=O)(=O)N2CCC3(CC2)OCCN3S(=O)(=O)c2ccccc2)c1,15,?,?,13%,?,?

# Compound activity deposited in PubChem by National Center for Advancing Translational Sciences (NCATS).
